Test results as given in PubChem BioAssay (NCI).
Compounds without any hit were thinned out: in the full panel of roughly 83,000, 20% have a hit.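 Assay: single dose, 48 h. Readout: percent growth (0 = no net growth; negative = cell death). Active: <10.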 Active and inactive are the calls of the source.

Legend:
Assay in all cases: NCI-60 one-dose screen, 48 h (100 = growth as untreated, 0 = no growth, -100 = all killed)
Details in all cases: 10 µM unless noted
[1] = tested on: NCI-H23 lung
[2] = tested on: NCI-H226 lung
[3] = tested on: NCI-H322M lung
[4] = tested on: HOP-62 NSCLC
[5] = tested on: NCI-H460 lung
[6] = tested on: NCI-H522 lung
[7] = tested on: A549/ATCC NSCLC
[8] = tested on: 786-0 renal
[9] = tested on: COLO 205 colon
[10] = tested on: HOP-92 NSCLC

Measured: growth

O=C1/C(=C/c2ccccc2)CCC/C1=C\c1ccccc1
inactive: [1] 88% | [2] 96% | [3] 94.9% | [4] 109% | [5] 103% | [6] 78.7% | [7] 98.8% | [8] 87.7% | [9] 127%

CCCCCCCCCCCCNCCCc1ccccc1
inactive: [1] 89.2% | [2] 96.6% | [3] 91.1% | [4] 95% | [5] 83.9% | [6] 63.6% | [8] 69.4%
active: [9] -50.8%

Oc1ccc2ccccc2c1N=Nc1ccccn1
active: [8] 7.32%
inactive: [1] 42.6% | [2] 19.1% | [3] 47.8% | [4] 30.1% | [5] 17.4% | [7] 53.5% | [9] 15.9%

COc1ccc(C(OCC2OC(n3ccc(NC(=O)c4ccccc4)nc3=O)C(O)C2O)(c2ccccc2)c2ccccc2)cc1 (centres undefined)
inactive: [1] 54.8% | [2] 29.9% | [3] 109% | [4] 85.3% | [5] 15.5% | [6] 67.9% | [7] 28.1% | [8] 52.5% | [9] 39.5%

O=[N+]([O-])c1ccc([I+]c2ccccc2)cc1
active: [1] -55.1% | [2] -30.2% | [4] -67.6% | [6] -87.8% | [7] -71.6% | [8] -15.4% | [9] -84.3%
inactive: [3] 67.4% | [10] 60.5%

COc1cc(/C=C/c2ccnc3ccccc23)cc(OC)c1OC
inactive: [1] 26.5% | [2] 38.3% | [3] 65.7% | [4] 28.1% | [5] 22.4% | [6] 26.8% | [7] 37% | [8] 39.6% | [9] 22.5%

O=C1C=CC(=O)N1C1CCCCCCCCCCC1
inactive: [1] 89.9% | [2] 82.9% | [3] 95.3% | [4] 101% | [5] 106% | [7] 91.6% | [8] 94.6% | [9] 52.4%
active: [6] 7.03%

CCOC(=O)C1=C(C(=O)c2ccccc2)C(c2cccc([N+](=O)[O-])c2)C(C(=O)c2ccccc2)=C(C(=O)OCC)N1
inactive: [1] 86.3% | [2] 84.9% | [3] 94.1% | [4] 93% | [10] 85.6% | [6] 83.5% | [7] 95.3% | [8] 93.9% | [9] 114%

CCOC(=O)c1c(C)[nH]c2ccc(O)cc12
inactive: [1] 103% | [2] 94.3% | [3] 99.7% | [4] 107% | [10] 103% | [6] 52.7% | [7] 95.7% | [8] 100% | [9] 113%

CCNc1nnnn1CC
inactive: [1] 107% | [2] 102% | [3] 105% | [4] 110% | [5] 106% | [6] 106% | [7] 113% | [9] 109%

OC(c1cc2ccc(C(F)(F)F)cc2c2cc(C(F)(F)F)ccc12)C1CCCCN1 (centres undefined)
active: [1] -95.8% | [2] -71.4% | [3] -91.5% | [4] -100% | [5] -100% | [6] -87.7% | [7] -97% | [8] -85% | [9] -100%

CCCCCCCCCCCC1N=C(N)N=C(N)N1c1cccc(Br)c1 (centres undefined)
active: [1] 6.58% | [4] -8.64% | [5] -58.4% | [8] 4.98% | [9] -77.3%
inactive: [2] 39.1% | [3] 54.4% | [7] 21.7%

Cc1cc(Br)c2nsnc2c1[N+](=O)[O-]
active: [1] -6.95% | [6] -40% | [9] 0.766%
inactive: [2] 44.4% | [3] 88.2% | [4] 55.6% | [10] 62.5% | [7] 54.4% | [8] 17.8%

N#Cc1c2ccccc2nc2ccccc12
inactive: [1] 100% | [2] 93.8% | [3] 110% | [4] 108% | [5] 101% | [6] 101% | [7] 92.8% | [8] 97.7% | [9] 107%

O=C1C(=O)c2cc([N+](=O)[O-])ccc2-c2ccccc21
active: [1] -71.8% | [2] -98.7% | [4] -93.3% | [7] -52.2% | [8] -96.7% | [9] -56.9%
inactive: [3] 96.9% | [5] 16.4%

c1csc(-c2[nH]nc3c2CCc2ccccc2-3)c1
active: [9] -11.2%
inactive: [1] 95.8% | [2] 80.9% | [3] 55.4% | [4] 91.1% | [5] 55% | [6] 101% | [8] 103%

Cc1cc(C)c([I+]c2c(C)cc(C)cc2C)c(C)c1
active: [1] -29.1% | [2] -1.55% | [4] -78.3% | [5] 1.11% | [6] -66.8% | [7] 6.93% | [8] -89.6% | [9] -94.4%
inactive: [3] 46.5%

COc1ccc(C(Cn2ccnc2)Sc2ccc(Cl)c(Cl)c2)cc1 (centres undefined)
inactive: [1] 82.8% | [2] 69.7% | [3] 91.3% | [4] 85.5% | [10] 50.7% | [6] 60.2% | [7] 88.1% | [8] 77.8% | [9] 87.6%

CC1(O)CCCCCC1
inactive: [1] 98.4% | [2] 99.1% | [3] 93.1% | [4] 87.7% | [5] 107% | [6] 112% | [7] 103% | [8] 95.7% | [9] 107%

COC(=O)c1nc(=S)[nH]c(C(=O)OC)c1C(=O)c1ccc(Cl)c(Cl)c1
inactive: [1] 103% | [2] 102% | [3] 107% | [4] 115% | [5] 111% | [6] 101% | [8] 107% | [9] 120%

Oc1c(Cl)cc(Cl)cc1C(c1cc(Cl)cc(Cl)c1O)C(Cl)(Cl)Cl
active: [1] -19.9% | [2] 5.37% | [3] -21.8% | [4] -6.29% | [5] -20.7% | [6] -12.8% | [7] 1.48% | [8] 9.47% | [9] -90.9%

O=C1C(=O)c2cccnc2-c2ncccc21
active: [1] -68.3% | [2] -28.7% | [4] -44.7% | [10] -36.9% | [6] 5.23% | [7] 6.49% | [8] -94.1% | [9] -88.5%
inactive: [3] 20.5%

NC(=S)N/N=C\c1nccc2c(C(F)(F)F)cccc12
inactive: [1] 13.4% | [9] 17.8%
active: [2] -0.105% | [3] 4.15% | [4] -5.75% | [5] 0.121% | [6] -30.5% | [8] -24.7%

COc1cc(-c2ccc(-[n+]3nc(-c4ccc([N+](=O)[O-])cc4)nn3-c3ccc([N+](=O)[O-])cc3)c(OC)c2)ccc1-[n+]1nc(-c2ccc([N+](=O)[O-])cc2)nn1-c1ccc([N+](=O)[O-])cc1
inactive: [1] 26.1% | [3] 44.3% | [7] 11.8%
active: [2] -32.5% | [4] -59.7% | [5] 3.02% | [8] 0.457% | [9] -69%

Clc1ccc(Cc2nc3ccccc3s2)cc1
inactive: [1] 89.3% | [2] 89.2% | [3] 89.2% | [4] 115% | [10] 122% | [6] 99.1% | [7] 96.4% | [8] 109% | [9] 117%

Cc1oc2c(C)c3oc(=O)cc(C)c3cc2c1CCl
inactive: [1] 84.9% | [2] 75.5% | [3] 75.9% | [4] 92.3% | [10] 58.5% | [6] 54.7% | [7] 88.5% | [8] 84.2% | [9] 83.8%

CCOC(=O)c1[nH]c(C#N)c(C(=O)OCC)c1C
inactive: [1] 101% | [2] 95.9% | [3] 93.6% | [4] 101% | [5] 114% | [6] 97.9% | [8] 86.9% | [9] 131%

CCCCCCCCCCCC[n+]1ccc2ccccc2c1
inactive: [3] 17%
active: [1] -33.4% | [2] 4.19% | [4] -33.2% | [5] -13.5% | [6] -39.2% | [7] 6.68% | [8] -62.8% | [9] -80.2%

CCN(CC)CC(O)CNc1ccc(NCC2CO2)c2c1C(=O)c1ccccc1C2=O (centres undefined)
active: [1] -43% | [2] 0.0591% | [3] -16.7% | [4] -34.9% | [5] -43.9% | [6] -74.1% | [7] 7.32% | [8] -21.7% | [9] -40.8%

O=[N+]([O-])CC(O)c1ccccc1 (centres undefined)
inactive: [1] 93.1% | [2] 97.9% | [3] 118% | [4] 100% | [5] 101% | [6] 97.3% | [8] 80.3% | [9] 113%

Cc1nc([N+](=O)[O-])c(Sc2nncc(-c3ccccc3)n2)n1C
inactive: [1] 82.1% | [2] 80.1% | [3] 92.1% | [4] 95.4% | [10] 93.1% | [6] 95.2% | [7] 95.9% | [8] 94% | [9] 74.5%

CC(=O)Nc1ccc(C(=O)CCl)cc1
inactive: [1] 86.4% | [2] 92.6% | [3] 95.5% | [4] 94% | [10] 62% | [7] 98.7% | [8] 16.9%
active: [6] -65.4% | [9] 3.3%

S=C=Nc1ccc(N2CCOCC2)cc1
inactive: [1] 92.1% | [2] 86% | [3] 96.1% | [4] 89.6% | [6] 74.4% | [8] 89.8% | [9] 97.4%
